Screen size: about 3,600 compounds; about 900 (25%) were called active. The rule behind the calls is not given here. The list is a sample of the results. Results with a measured potency or affinity are listed apart.
The molecules below were run against Protein Tat (Human immunodeficiency virus type 1 group M subtype B (isolate HXB2)) (UniProt P04608) (assay: HIV-1 Tat–TAR interaction blockers – biochemical, fluorescence polarization, FAM-labeled TAR RNA, counter-screen for Vif-APOBEC3G degradation inhibitor project, dose response (AID 1117361)). Conditions: Tat-TAR RNA binding; series mostly up to 100 µM.
`CCN(CC)S(=O)(=O)N1CCC(C(=O)NCC2COc3ccccc3O2)CC1` (stereo not drawn) was tested, and the outcome was “inactive”. `N/C(=N\OC(=O)COc1ccc([N+](=O)[O-])cc1)c1cccnc1` was tested, and the outcome was “inactive”. `O=C(NCc1cccc(F)c1)C1CCN(S(=O)(=O)Cc2ccccc2)CC1` was tested, and the outcome was “inactive”. In the case of `O=C(CSc1nnc(Cc2ccc(Cl)cc2)o1)Nc1ccccc1`, the outcome is reported as “inactive”. With `CC1CCCC(NC(=O)Cn2cc3c(n2)CCCCC3)C1C` (stereo not drawn) the outcome was “inactive”. With `COCCn1cc(C(=O)NCc2cccs2)c2c3ccccc3n(C)c2c1=O` the outcome was “inactive”. In the case of `Cc1ccc2c(c1)N=C(c1ccc(Cl)cc1)CO2`, the outcome is reported as “inactive”. With `COc1ccc(NC(=O)Nc2cccs2)cc1OC` the outcome was “inactive”. In the case of `CCOC(=O)C1CCCN(c2c(NCCN(CC)c3ccccc3)c(=O)c2=O)C1` (stereo not drawn), the outcome is reported as “inactive”. With `CCOC(=O)C1CCCN(C(=O)c2ccc3c(c2)OCO3)C1` (stereo not drawn) the outcome was “inactive”. With `COc1cc(C(=O)Oc2cccc(Nc3ncnc4ccccc34)c2)cc(OC)c1OC` the outcome was “inactive”. For `COc1ccc2c(c1)C1CC(C)(NC(=O)C1C(=O)c1ccccc1)O2` (stereo not drawn), the outcome was “inactive”. For `COc1ccc(/C=N/N=C2/NC(=O)C(c3ccccc3)S2)c(OC)c1` (stereo not drawn), the outcome was “inactive”. For `COc1cc(/C=N/N=C2/NC(=O)C(c3ccccc3)S2)ccc1O` (stereo not drawn), the outcome was “inactive”. For `Cc1[nH]c2ccccc2c1C(=O)CN1C(=O)NC(C)(c2ccc(Cl)cc2Cl)C1=O` (stereo not drawn), the outcome was “inactive”. `CCN(CC(=O)NCc1cccs1)C(=O)c1ccc([N+](=O)[O-])o1` was tested, and the outcome was “inactive”. With `COc1cccc(NC(=O)CN(C)C(=O)CCCc2nc3ccccc3s2)c1` the outcome was “inactive”. In the case of `CN(CC(=O)Nc1cccc(F)c1)C(=O)c1cc(-c2ccco2)nc2ccccc12`, the outcome is reported as “inactive”. `COc1ccc(-c2cc(C(=O)N(C)CC(=O)Nc3ccccc3Br)c3ccccc3n2)cc1OC` was tested, and the outcome was “inactive”. `Cc1cc(C)n2nc(C(=O)OCC(=O)N(C)CC(=O)Nc3ccc(F)cc3)nc2n1` was tested, and the outcome was “inactive”. `COc1ccc(C(=O)Nc2cccnc2)cc1S(=O)(=O)N1CCOCC1` was tested, and the outcome was “inactive”. For `COc1ccc(OC)c(NC(=O)COC(=O)c2ccc(OC)c(S(=O)(=O)N3CCOCC3)c2)c1`, the outcome was “inactive”. With `CC(=NC1CCCC1)c1c(C)[nH]n(-c2nc3ccccc3s2)c1=O` the outcome was “inactive”. For `c1ccc(-c2cc(-c3nnc4n3N=C(c3ccc5ccccc5c3)CS4)[nH]n2)cc1`, the outcome was “inactive”. For `O=[N+]([O-])c1cccc(/C(=N/N=C/c2ccccc2Br)C23CN4CN(CN(C4)C2)C3)c1`, the outcome was “inactive [at 50 µM]”. `COC(=O)c1c(NC(=O)COC(=O)c2ccc(NC(=O)CC#N)cc2)sc2c1CCCCC2` was tested, and the outcome was “inactive”. In the case of `O=C(CSc1nc2cc([N+](=O)[O-])ccc2n1-c1ccccc1)NCc1ccc2c(c1)OCO2`, the outcome is reported as “inactive”. In the case of `CCCc1ccc(-c2csc(NC(=O)Cc3cccs3)n2)cc1`, the outcome is reported as “inactive”. For `COC(=O)C1=C(N)Oc2cc(C)n(Cc3cccnc3)c(=O)c2C1c1cccc(OC)c1OC` (stereo not drawn), the outcome was “inactive”. For `O=C(OCN1C(=O)c2ccccc2C1=O)C1CCCCC1`, the outcome was “inactive”. In the case of `COc1cc(-c2n[nH]c(=O)o2)cc(OC)c1OC`, the outcome is reported as “inactive”. In the case of `COC(=O)/C(=C\Nc1ccccc1)NC(=O)c1ccc(Cl)cc1Cl`, the outcome is reported as “inactive”. `CCOc1ccc2nc(NC(=O)CN3CCN(c4ccccn4)CC3)sc2c1` was tested, and the outcome was “inactive”. With `CC1=C(C(=O)OC2CCCCC2)C(c2ccc(C)o2)C2=C(CCCC2=O)N1` (stereo not drawn) the outcome was “inactive”. In the case of `CCOc1ccc(N(C(C)C(=O)NC2CCCCCC2)S(C)(=O)=O)cc1` (stereo not drawn), the outcome is reported as “inactive”. For `CC(NC(=O)/C(C#N)=C/c1cn[nH]c1-c1ccccc1)c1ccccc1` (stereo not drawn), the outcome was “inactive”. For `CCCC[C@@H]1CNC(=S)N1CCc1cccc2ccccc12`, the outcome was “inactive”. `Cc1nn(Cc2ccc(F)cc2)c(C)c1NC(=O)c1noc2c1CCc1ccccc1-2` was tested, and the outcome was “inactive”. In the case of `N=c1ccn(Cc2ccc(Cl)cc2)cc1`, the outcome is reported as “inactive”. With `C=CCc1c(C)nc(C)nc1N/N=C/c1ccc(F)cc1` the outcome was “inactive”. For `COCCNC(=S)c1ccc(OC)cc1`, the outcome was “inactive”. In the case of `CCN(CC)S(=O)(=O)c1ccc(C(=O)NCc2n[nH]c(=S)n2-c2ccccc2OC)cc1`, the outcome is reported as “inactive”. In the case of `Clc1ccc2nc3ccccn3c2c1`, the outcome is reported as “inactive”. With `Cc1ccc(N=Cc2nc(-c3ccco3)oc2O)cc1` the outcome was “inactive”. For `O=C(NC1CCCCC1)n1c(=O)oc2cc(S(=O)(=O)N3CCCCC3)ccc21`, the outcome was “inactive”. For `CC(C)Cn1c(N)c(C(=O)NCc2cccs2)c2nc3ccccc3nc21`, the outcome was “inactive”. `COC(=O)c1ccc(-n2nnnc2SCC(=O)Nc2cc(OC)ccc2OC)cc1` was tested, and the outcome was “inactive”. In the case of `CCOC(=O)N1CCC(N2Cc3cccc(C(=O)Nc4cc(F)ccc4F)c3C2=O)CC1`, the outcome is reported as “inactive”. In the case of `CC1(C)CC(=O)C=C(Nc2ccccc2NC(=O)c2cnccn2)C1`, the outcome is reported as “inactive”. In the case of `CCC(C)NS(=O)(=O)c1ccc(NS(=O)(=O)c2ccc(F)cc2)cc1` (stereo not drawn), the outcome is reported as “inactive”. `O=C(CCc1c[nH]c2ccccc12)N1CCN(c2ccc(O)cc2)CC1` was tested, and the outcome was “inactive”. `CC(C)CN1C(=O)c2ccc(C(=O)Nc3ccc(O)cc3C(=O)O)cc2C1=O` was tested, and the outcome was “inactive”. `COC(=O)c1c(NC(=O)CC2NCCNC2=O)sc2c1CCCC2` (stereo not drawn) was tested, and the outcome was “inactive”. With `Cc1nn(CC(=O)Nc2ccccn2)c(C)c1Br` the outcome was “inactive”. With `CCOCCCNC(=O)C1CCN(S(=O)(=O)CC)CC1` the outcome was “inactive”. In the case of `CCOC(=O)C(C)N1C(=O)S/C(=C\c2ccc(-c3ccccc3C(=O)O)o2)C1=O` (stereo not drawn), the outcome is reported as “inactive”. For `COc1cc(C(=O)Nc2cccc(-c3nc4ncccc4o3)c2C)cc(OC)c1OC`, the outcome was “inactive”. For `CCC1(C(N)=O)CC2C=CC1C2` (stereo not drawn), the outcome was “inactive”. `CCOC(=O)C(C)Sc1nnc2n1C(C)(C)Cc1ccccc1-2` (stereo not drawn) was tested, and the outcome was “inactive”. For `O=S1(=O)CCC(N2CCOCC2)C1` (stereo not drawn), the outcome was “inactive”. With `CCOC(=O)/C=C1\SC(C)C(=O)N1CC(=O)N(CCC#N)c1ccccc1` (stereo not drawn) the outcome was “inactive”. For `COc1ccc(C2=NO[C@@H]3C(=O)N(c4ccc(C)cc4C)C(=O)[C@H]23)cc1OC`, the outcome was “inactive”. In the case of `COc1ccc(OC)c(-n2cnnn2)c1`, the outcome is reported as “inactive”. In the case of `CC(C)(C)NC(=O)C1N(c2cccnc2)C(=O)C2C(C(=O)Nc3ccccc3F)C3(C)C=CC21O3` (stereo not drawn), the outcome is reported as “inactive”. `COc1ccc(OC)c(NC(=O)CSc2nnc(C)n2Cc2ccccc2)c1` was tested, and the outcome was “inactive”. `O=C(NCCN1CCOCC1)c1cc(-c2ccc(Br)cc2)on1` was tested, and the outcome was “inactive”. For `Cc1cc(SCC(=O)NCCCN2CCCC2=O)nc2ccccc12`, the outcome was “inactive”. For `CCc1nc(SCC(=O)Nc2ccc(C(=O)O)cc2)n[nH]1`, the outcome was “inactive”. For `S=c1[nH]nc(COc2ccc(Cl)cc2)o1`, the outcome was “inactive”. `O=C(NNc1cc(Cl)cc(Cl)c1)c1c(F)cccc1Cl` was tested, and the outcome was “inactive”. For `S=c1nc(-c2ccc(Br)cc2)oc2c1CCCC2`, the outcome was “inactive”. With `CCOC(=O)N1CCN(CC(=O)c2ccc3c(c2)CCN3C(C)=O)CC1` the outcome was “inactive”. With `Cc1ccc(Cc2cnc(NC(=O)/C(C#N)=C/c3ccc(-c4ccc([N+](=O)[O-])cc4)o3)s2)cc1` the outcome was “inactive”. With `CC(OC(=O)c1ccc([N+](=O)[O-])o1)C(=O)NC1CCCCC1C` (stereo not drawn) the outcome was “inactive”. `COc1cc(O)oc1C=Nc1ccccc1` was tested, and the outcome was “inactive”. `CCOc1ccccc1C1CC(=O)NC(SCC)=C1C#N` (stereo not drawn) was tested, and the outcome was “inactive”. In the case of `O=S(=O)(Nc1ccc(Cc2ccncc2)cc1)c1ccc(Br)cc1`, the outcome is reported as “inactive”. In the case of `COc1ccc(N(CC(=O)NCCC2=CCCCC2)S(=O)(=O)c2ccccc2)cc1`, the outcome is reported as “inactive”. In the case of `O=C1CC(c2ccco2)CC(O)=C1C=NCC1CCNCC1` (stereo not drawn), the outcome is reported as “inactive”. In the case of `CCCN(CC(=O)Nc1ccccc1C)C(=O)COC(=O)c1cnc(C)cn1`, the outcome is reported as “inactive”. `CC(C)(C)NC(=O)CSc1nnc(-c2ccncc2)n1Cc1ccccc1` was tested, and the outcome was “inactive”. With `CCOC(=O)Cn1c(=O)oc2cc(S(=O)(=O)NC3CCCc4ccccc43)ccc21` (stereo not drawn) the outcome was “inactive”. `CCn1c(SC(C)C(=O)NC2CCCc3ccccc32)nnc1-c1cccs1` (stereo not drawn) was tested, and the outcome was “inactive”. With `c1ccc2c(c1)ccc1nnc(SCc3ccc4c(c3)OCO4)n12` the outcome was “inactive”. For `CCC(c1ccc(O)c(O)c1)C(CC)c1ccc(O)c(O)c1` (stereo not drawn), the outcome was “inactive”. For `CSc1ccc(CN(C)CC(=O)NC(=O)NCCC2=CCCCC2)cc1`, the outcome was “inactive”. In the case of `COc1cc(/C=N/N=C(N)N)ccc1OCc1ccc(Cl)cc1`, the outcome is reported as “inactive”. With `CSc1cccc(-n2cc(-c3ccc4c(c3)OCO4)[nH]c2=O)c1` the outcome was “inactive”. In the case of `CSCC[C@@H](Nc1nc(-c2ccccc2)nc2c1oc1ccccc12)C(=O)O`, the outcome is reported as “inactive”. For `CN1CCN(C(=O)C2CCN(S(=O)(=O)c3cnc[nH]3)CC2)CC1`, the outcome was “inactive”. `C/C=C/c1ccc(OCC(=O)N2CCc3cc(OC)c(OC)cc3C2)c(OC)c1` was tested, and the outcome was “inactive”. `COCCCNC(=O)c1cc(OC)c(OC)c(OC)c1` was tested, and the outcome was “inactive”. In the case of `Cc1nn(-c2ccccc2)cc1/C=N/O`, the outcome is reported as “inactive”. For `CCCc1nc(SCC(=O)N2CCCc3ccccc32)c2c(=O)n(C)c(=O)n(C)c2n1`, the outcome was “inactive”. `O=C(NC(Cc1ccccc1)c1nc2ccccc2[nH]1)c1cccc([N+](=O)[O-])c1` (stereo not drawn) was tested, and the outcome was “inactive”. For `CCOC(=O)C1=C(C)N=c2s/c(=C/c3ccco3)c(=O)n2C1c1cccc(OC)c1` (stereo not drawn), the outcome was “inactive”. In the case of `CCOC(=O)C1=C(C)NC(C)=C(C(=O)OCC)C1c1cn(-c2ccccc2)nc1-c1ccco1`, the outcome is reported as “inactive”. In the case of `O=C(CN1c2ccccc2Sc2ccccc21)NNC(=S)Nc1ccc(Cl)cc1Cl`, the outcome is reported as “inactive”. For `CCCn1nc(NC(=O)c2cccs2)c2cc3ccccc3nc21`, the outcome was “inactive”. In the case of `CC1=C(SCc2ccccc2)C(=O)c2ccccc2C1=O`, the outcome is reported as “inactive”. For `CCCCNC(=O)c1onc(CSc2ccc(C(C)C)cc2)c1C(=O)O`, the outcome was “inactive”. For `COc1ccc(CCN(C)C(=O)COC(=O)/C=C/c2ccc(C)o2)cc1OC`, the outcome was “inactive”. With `Cn1nc(C(F)(F)F)c(C#N)c1N1CCN(c2ccc(F)cc2)CC1` the outcome was “inactive”. For `Cn1cc(/C=C/C(=O)N2CCCC(C(=O)c3cccc(C(F)(F)F)c3)C2)cn1` (stereo not drawn), the outcome was “inactive”. For `CCOC(=O)C1Nc2ccc(Br)cc2C2C=CCC12` (stereo not drawn), the outcome was “inactive”. In the case of `CC(C)Cc1nc2oc3c(NCC(C)O)ncnc3c2c2c1CCCC2` (stereo not drawn), the outcome is reported as “inactive”. For `O=C(NC1CCCCC1)C(c1ccc(F)cc1)N(C(=O)Cc1ccsc1)c1ccc(F)cc1` (stereo not drawn), the outcome was “inactive”. `O=C1C(O)CC2c3ccccc3CC3(CCCC3)N12` (stereo not drawn) was tested, and the outcome was “inactive”.

Reference: PubChem BioAssay AID1117361 (Southern Research Institute, 2015)
